Measurements from PubChem BioAssay AID1159580 (chemical genetic matrix, 2015).
Values joined by “and” are separate entries in the source; they are usually repeats but may differ in a detail not shown here. Identical values can stand only once. In all, about 5,500 compounds went through this assay and about 2,000 (36%) were called active. Roughly 18% stayed inconclusive and do not appear here. Cut-off read from the data, not from the text of the source: active = normalized growth mostly below about 0.91 (no sharp cut-off); inconclusive = no clear call, values can overlap the other calls; inactive = mostly above about 0.92. Some of the results follow.

Assay: chemical genetic growth profiling, strain panel (AID 1159580);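 note: tested at 20 µM; growth read once vehicle control cultures reached saturation at 30 °C; 1 = growth at the plate median or of vehicle wells; lower values mean less growth of the strain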
Conditions: S. cerevisiae deletion strains, growth OD

Measured: normalized growth

CC1(C)CC[C@]2(C(=O)O)CC[C@]3(C)C(=CCC4[C@@]5(C)CC[C@@H](O)C(C)(C)C5CC[C@]43C)C2C1 (stereo partly drawn)
inactive: locus YAL021C, strain ccr4, active compounds read low 1.02 | locus YAL026C, strain drs2, active compounds read low 1.01 | locus YAL030W, strain snc1, active compounds read low 1.03 | locus YBL061C, strain skt5, active compounds read low 1.01 | locus YBR009C, strain hhf1, active compounds read low 0.995 | locus YBR021W, strain FUR4, active compounds read low 1.02 | locus YBR023C, strain chs3, active compounds read low 1.01 | locus YBR171W, strain sec66, active compounds read low 1.05 | locus YBR229C, strain ROT2, active compounds read low 1.01 | locus YBR231C, strain swc5, active compounds read low 1.02 | locus YBR279W, strain paf1, active compounds read low 1.01 | locus YCL011C, strain gbp2, active compounds read low 1.01 | locus YCL016C, strain dcc1, active compounds read low 1.03 | locus YCL029C, strain bik1, active compounds read low 1.01 | locus YCL069W, strain vba3, active compounds read low 1.02 | locus YCR088W, strain abp1, active compounds read low 1.01 | locus YDL005C, strain med2, active compounds read low 1.03 | locus YDL035C, strain GPR1, active compounds read low 1.01 | locus YDL040C, strain nat1, active compounds read low 1.01 | locus YDL074C, strain BRE1, active compounds read low 1.06 | locus YDL101C, strain DUN1, active compounds read low 1.02 | locus YDL134C, strain PPH21, active compounds read low 1.04 | locus YDL185W, strain tfp1, active compounds read low 1.02 | locus YDR001C, strain nth1, active compounds read low 1.01 | locus YDR069C, strain doa4, active compounds read low 1.05 | locus YDR101C, strain arx1, active compounds read low 0.991 | locus YDR137W, strain rgp1, active compounds read low 1.07 | locus YDR150W, strain NUM1, active compounds read low 1.01 | locus YDR159W, strain sac3, active compounds read low 1.04 | locus YDR162C, strain NBP2, active compounds read low 1.05 | locus YDR195W, strain ref2 0.987 | locus YDR297W, strain sur2, active compounds read low 1 | locus YDR318W, strain mcm21, active compounds read low 1.02 | locus YDR334W, strain swr1, active compounds read low 1.03 | locus YDR335W, strain msn5, active compounds read low 1.02 | locus YDR388W, active compounds read low 1.02 | locus YDR392W, strain spt3, active compounds read low 1.03 | locus YDR502C, strain sam2, active compounds read low 1.02 | locus YEL003W, strain gim4, active compounds read low 1.02 | locus YEL037C, strain rad23, active compounds read low 1.01 | locus YEL061C, strain CIN8 (second series), active compounds read low 1 | locus YER015W, strain faa2, active compounds read low 1.01 | locus YER016W, strain bim1, active compounds read low 1.03 | locus YER110C, active compounds read low 1.02 | locus YER111C, strain swi4, active compounds read low 1.01 | locus YER155C, strain BEM2 (second series), active compounds read low 1.02 | locus YER155C, strain BEM2, active compounds read low 1.01 | locus YER167W, strain BCK2, active compounds read low 1.01 | locus YFR010W, strain ubp6, active compounds read low 1.01 | locus YGL078C, strain dbp3, active compounds read low 1.04 | locus YGL086W, strain mad1, active compounds read low 1.03 | locus YGL167C, strain pmr1, active compounds read low 1.03 | locus YGL173C, strain kem1, active compounds read low 1.02 | locus YGL227W, strain vid30, active compounds read low 1.01 | locus YGL240W, strain doc1, active compounds read low 1.03 | locus YGL248W, strain PDE1, active compounds read low 1.02 | locus YGL253W, strain hxk2, active compounds read low 1.01 | locus YGR135W, strain pre9, active compounds read low 1.02 | locus YGR229C, strain SMI1, active compounds read low 1.05 | locus YGR252W, strain gcn5, active compounds read low 0.944 | locus YHR013C, strain ard1, active compounds read low 1.04 | locus YHR027C, strain rpn1, active compounds read low 1.02 | locus YHR030C, strain SLT2, active compounds read low 1.01 and 1.02 | locus YHR079C, strain IRE1 (second series), active compounds read low 1.01 | locus YHR079C, strain IRE1, active compounds read low 1.05 | locus YHR094C, strain hxt1, active compounds read low 1.01 | locus YHR129C, strain ARP1, active compounds read low 1.01 | locus YHR142W, strain chs7, active compounds read low 1.02 | locus YHR200W, strain rpn10, active compounds read low 1.01 | locus YIL066C, strain RNR3, active compounds read low 1.03 | locus YIL073C, strain SPO22, active compounds read low 1.05 | locus YIL125W, strain kgd1, active compounds read low 1.01 | locus YJL092W, strain hpr5, active compounds read low 1.02 | locus YJL095W, strain BCK1 (second series), active compounds read low 1.03 | locus YJL095W, strain BCK1, active compounds read low 1.05 and 1.02 | locus YJL115W, strain asf1, active compounds read low 1.01 | locus YJL129C, strain trk1, active compounds read low 1.04 | locus YJL134W, strain LCB3, active compounds read low 1.01 | locus YJL154C, strain vps35, active compounds read low 1.01 | locus YJL164C, strain tpk1, active compounds read low 1.02 | locus YJL166W, strain qcr8, active compounds read low 1.02 | locus YJL168C, strain set2, active compounds read low 1.02 | locus YJL187C, strain SWE1 (second series), active compounds read low 1.04 | locus YJR043C, strain POL32, active compounds read low 1 | locus YJR066W, strain TOR1, active compounds read low 0.982 | locus YKL160W, strain elf1, active compounds read low 1.02 | locus YKL190W, strain CNB1, active compounds read low 1.02 | locus YKR001C, strain vps1, active compounds read low 0.993 | locus YKR026C, strain gcn3, active compounds read low 1.02 | locus YKR091W, strain srl3, active compounds read low 1.02 | locus YLL001W, strain dnm1, active compounds read low 1.01 | locus YLL026W, active compounds read low 1.02 | locus YLL041C, strain sdh2, active compounds read low 1.02 | locus YLR027C, strain aat2, active compounds read low 1.01 | locus YLR039C, strain RIC1, active compounds read low 1.11 | locus YLR058C, strain SHM2, active compounds read low 1.02 | locus YLR102C, strain apc9, active compounds read low 1.02 | locus YLR113W, strain HOG1, active compounds read low 0.951 | locus YLR221C, strain rsa3, active compounds read low 1 | locus YLR258W, strain gsy2, active compounds read low 1.01 | locus YLR262C, strain YPT6 (second series), active compounds read low 0.984 | locus YLR262C, strain YPT6, active compounds read low 1.1 | locus YLR268W, strain sec22, active compounds read low 0.986 | locus YLR320W, strain mms22, active compounds read low 1.01 | locus YLR342W, strain FKS1 (second series), active compounds read low 0.964 | locus YLR342W, strain FKS1, active compounds read low 1.01 | locus YLR357W, strain rsc2, active compounds read low 1.03 | locus YLR370C, strain arc18, active compounds read low 1 | locus YLR371W, strain rom2, active compounds read low 0.992 | locus YLR384C, strain iki3, active compounds read low 1.02 | locus YLR418C, strain cdc73, active compounds read low 1.09 | locus YML016C, strain PPZ1, active compounds read low 1.01 | locus YML032C, strain rad52, active compounds read low 0.991 | locus YML120C, strain ndi1, active compounds read low 1.01 | locus YML124C, strain tub3, active compounds read low 1.01 | locus YMR058W, strain fet3, active compounds read low 1.02 | locus YMR078C, strain ctf18, active compounds read low 1.02 | locus YMR125W, strain sto1, active compounds read low 1.04 | locus YMR129W, active compounds read low 1.01 | locus YMR205C, strain PFK2, active compounds read low 1.03 | locus YMR223W, strain ubp8, active compounds read low 1.02 | locus YMR231W, strain pep5, active compounds read low 1.02 | locus YMR307W, strain GAS1, active compounds read low 0.976 | locus YNL067W, strain RPL9B, active compounds read low 1.05 | locus YNL071W, strain lat1, active compounds read low 1 | locus YNL128W, strain TEP1, active compounds read low 1.03 | locus YNL183C, strain NPR1, active compounds read low 0.994 | locus YNL209W, strain ssb2, active compounds read low 1.01 | locus YNL233W, strain BNI4, active compounds read low 1.03 | locus YNL248C, strain rpa49, active compounds read low 1.01 | locus YNL250W, strain rad50, active compounds read low 1.04 | locus YNL271C, strain bni1, active compounds read low 1.03 | locus YNL298W, strain CLA4, active compounds read low 1.07 | locus YNL307C, strain MCK1, active compounds read low 1.03 | locus YNL322C, strain KRE1 (second series), active compounds read low 1.04 | locus YNR049C, strain mso1, active compounds read low 1.02 | locus YNR052C, strain pop2, active compounds read low 1.03 | locus YOL012C, strain htz1 1.33 | locus YOL147C, strain pex11, active compounds read low 1 | locus YOR001W, strain rrp6, active compounds read low 1.02 | locus YOR061W, strain CKA2, active compounds read low 1.02 | locus YOR069W, strain VPS5, active compounds read low 1.02 | locus YOR070C, strain gyp1, active compounds read low 1.03 | locus YOR080W, strain dia2, active compounds read low 1.01 | locus YOR083W, strain WHI5, active compounds read low 1.02 | locus YOR106W, strain vam3, active compounds read low 1.03 | locus YOR136W, strain idh2, active compounds read low 1.01 | locus YOR144C, strain elg1, active compounds read low 1.01 | locus YOR184W, strain ser1, active compounds read low 1.03 | locus YOR231W, strain MKK1, active compounds read low 0.997 | locus YOR265W, strain rbl2, active compounds read low 1.02 | locus YOR270C, strain vph1, active compounds read low 0.997 | locus YOR290C, strain snf2, active compounds read low 1.02 | locus YOR316C, strain cot1, active compounds read low 1.01 | locus YPL051W, strain arl3, active compounds read low 1 | locus YPL078C, strain atp4, active compounds read low 1.04 | locus YPL106C, strain sse1, active compounds read low 1.03 | locus YPL240C, strain hsp82, active compounds read low 1.01 | locus YPL256C, strain CLN2, active compounds read low 1.05 | locus YPR119W, strain clb2, active compounds read low 1.01 | locus YPR141C, strain kar3, active compounds read low 1.02 | locus YPR163C, strain tif3, active compounds read low 1.02 | locus YPR167C, strain met16, active compounds read low 1.03 | strain wtn01, active compounds read low 1
active: locus YKL009W, strain mrt4, active compounds read low 1.45 [resistant] | locus YKL068W, active compounds read low 1.21 [resistant] | locus YKL085W, strain MDH1 (second series), active compounds read low 1.09 [resistant] | locus YKL085W, strain MDH1, active compounds read low 1.09 [resistant]
